Test results published in PubChem BioAssay (NCI).
The panel holds about 79,000 compounds, 15% with a hit somewhere; the sample as a whole holds those more often. Rule as the data show it: active = growth inhibition above about 70%; inactive = the rest.

Columns and labels:
[1] = NCI Yeast Anticancer Drug Screen. Data for the rad52 strain (AID 147);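 also: 0% = growth of vehicle-treated control cultures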; conditions: S. cerevisiae rad52 mutant growth inhibition, active compounds read high
How it was run: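 DNA repair-defective yeast; compound exposure; growth scored against vehicle controls.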

[2] = NCI Yeast Anticancer Drug Screen. Data for the wt1 strain (AID 149);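 also: 0% = growth of vehicle-treated wt1 cultures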; conditions: S. cerevisiae wt1 strain (SPY 50644) growth inhibition, active compounds read high
How it was run: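 Vehicle-normalised growth inhibition; strain wt1; compound exposure.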

[3] = NCI Yeast Anticancer Drug Screen. Data for the rad50EPP+ strain (AID 151);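 also: 0% = growth of vehicle-treated control cultures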; conditions: S. cerevisiae rad50 mutant strain, active compounds read high
How it was run: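 rad50EPP+ yeast treated with test compounds. Readout: growth vs vehicle control.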

[4] = NCI Yeast Anticancer Drug Screen. Data for the mgt1 strain (AID 153); conditions: S. cerevisiae mgt1 mutant growth inhibition, active compounds read high
How it was run: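 Growth inhibition relative to vehicle controls was scored for the mgt1 yeast strain after compound exposure.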

[5] = NCI Yeast Anticancer Drug Screen. Data for the rad50 strain (AID 155);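 also: 0% = growth of vehicle-only cultures of the same strain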; conditions: S. cerevisiae rad50 strain growth inhibition, active compounds read high
How it was run: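 A DNA repair-deficient yeast mutant serves as the test organism; compound-induced growth inhibition is calculated against vehicle-treated cells.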

[6] = NCI Yeast Anticancer Drug Screen. Data for the mec2-1 strain (AID 157); conditions: S. cerevisiae mec2-1 strain, active compounds read high
How it was run: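 Growth inhibition is read against vehicle-treated controls after compound exposure of the mec2-1 yeast strain, which is defective in DNA damage repair or cell cycle control.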

[7] = NCI Yeast Anticancer Drug Screen. Data for the sgs1 mgt1 strain (AID 161);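 also: 0% = growth of cultures given vehicle only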; conditions: S. cerevisiae sgs1 mgt1 strain, active compounds read high
How it was run: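 Percent growth inhibition was derived by comparing compound-exposed mutant yeast with vehicle-exposed cultures. The strain carries alterations in DNA damage repair.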

[8] = NCI Yeast Anticancer Drug Screen. Data for the CLN2oe strain (AID 163);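 also: 0% = growth of vehicle-only control cultures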; conditions: S. cerevisiae CLN2oe strain, active compounds read high
How it was run: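 Compound-treated yeast; growth vs vehicle ctrl = % inhibition. Genetically altered strain (cell-cycle control).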

[9] = NCI Yeast Anticancer Drug Screen. Data for the cln2 rad14 strain (AID 165);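 also: 0% = growth equal to vehicle treated cultures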; conditions: S. cerevisiae cln2 rad14 strain, active compounds read high
How it was run: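 Growth inhibition, relative to vehicle-treated controls, is the read-out. The test organism is a yeast strain with defined genetic alterations, cln2 rad14.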

[10] = NCI Yeast Anticancer Drug Screen. Data for the bub3 strain (AID 167); conditions: S. cerevisiae bub3 mutant strain, active compounds read high
How it was run: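 Inhibition values come from growth of compound-treated mutant yeast normalised to vehicle-treated controls.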

[11] = NCI Yeast Anticancer Drug Screen. Data for the wt2 strain (AID 169);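 also: 0% = growth of vehicle-treated yeast cultures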; conditions: S. cerevisiae wt2 strain growth inhibition, active compounds read high
How it was run: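 Compound exposure of yeast; growth compared with vehicle controls; inhibition reported.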

[12] = NCI Yeast Anticancer Drug Screen. Data for the mlh1 strain (AID 171);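 also: 0% = growth of vehicle-treated control cultures of the same strain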; conditions: S. cerevisiae mlh1 strain growth inhibition, active compounds read high
How it was run: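 Compounds are applied to a genetically altered yeast strain, and its growth is compared with that of vehicle-treated cultures to give percent inhibition.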

[13] = NCI Yeast Anticancer Drug Screen. Data for the sgs1 strain (AID 173);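 also: 0% = growth of vehicle-only control cultures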; conditions: S. cerevisiae sgs1 mutant, active compounds read high
How it was run: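 Compounds applied to genetically altered yeast; growth compared with vehicle-treated cultures to give % inhibition.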

[14] = NCI Yeast Anticancer Drug Screen. Data for the mlh1 rad18 strain (AID 175); conditions: S. cerevisiae mlh1 rad18 strain growth inhibition, active compounds read high
How it was run: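 Cells of a genetically altered yeast strain, deficient in DNA damage repair, were treated with compound. Their growth was then compared with that of vehicle-treated cultures to give inhibition.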

[15] = NCI Yeast Anticancer Drug Screen. Data for the rad18 strain (AID 177); conditions: S. cerevisiae rad18 mutant growth inhibition, active compounds read high
How it was run: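 Compounds are applied to a repair-deficient yeast strain, and growth is compared with that of vehicle-treated cultures to give percent inhibition.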

[16] = at 5.0 µM (retest, dose inferred, filed as 0.5)
[17] = at 50.0 µM (retest, dose inferred, filed as 5.0)

Measured: growth inhibition

ClCCCOc1c(Cl)cc(Cl)cc1Cl
inactive: [1]; at 1.2 µM -2% | [1]; at 3.7 µM 2% | [1]; at 11.0 µM 5% | [1]; at 33.0 µM -3% | [1]; at 100.0 µM 10% | [2]; at 1.2 µM -1% | [2]; at 3.7 µM -2% | [2]; at 11.0 µM -3% | [2]; at 33.0 µM -5% | [2]; at 100.0 µM -1% | [3]; at 1.2 µM -4% | [3]; at 3.7 µM 4% | [3]; at 11.0 µM 13% | [3]; at 33.0 µM 10% | [3]; at 100.0 µM 32% | [4]; at 1.2 µM 0% | [4]; at 3.7 µM -1% | [4]; at 11.0 µM -2% | [4]; at 33.0 µM -1% | [4]; at 100.0 µM 1% | [5]; at 1.2 µM -2% | [5]; at 3.7 µM 4% | [5]; [16] 1% | [5]; at 11.0 µM 5% | [5]; at 33.0 µM 0% | [5]; [17] 13% | [5]; at 50.0 µM -7.15% | [5]; at 100.0 µM 10% | [6]; at 1.2 µM -2% | [6]; at 3.7 µM -2% | [6]; [16] -27% | [6]; at 11.0 µM -2% | [6]; at 33.0 µM -1% | [6]; [17] -12% | [6]; at 50.0 µM 8.65% | [6]; at 100.0 µM 1% | [7]; [16] 17% | [7]; [17] 15% | [7]; at 50.0 µM -2.55% | [8]; at 1.2 µM 1% | [8]; at 3.7 µM 0% | [8]; at 11.0 µM 0% | [8]; at 33.0 µM 1% | [8]; at 100.0 µM 5% | [9]; [16] 16% | [9]; [17] 25% | [9]; at 50.0 µM 29.6% | [10]; at 1.2 µM 0% | [10]; at 3.7 µM 1% | [10]; [16] 14% | [10]; at 11.0 µM -2% | [10]; at 33.0 µM -1% | [10]; [17] 13% | [10]; at 50.0 µM 0.6% | [10]; at 100.0 µM 0% | [11]; at 1.2 µM -7% | [11]; at 3.7 µM 1% | [11]; at 11.0 µM -7% | [11]; at 33.0 µM -2% | [11]; at 100.0 µM -8% | [12]; at 1.2 µM -2% | [12]; at 3.7 µM 0% | [12]; at 11.0 µM 3% | [12]; at 33.0 µM -1% | [12]; at 100.0 µM 9% | [13]; at 1.2 µM -15% | [13]; at 3.7 µM -22% | [13]; at 11.0 µM -21% | [13]; at 33.0 µM -5% | [13]; at 100.0 µM 10% | [14]; [16] 15% | [14]; [17] 60% | [14]; at 50.0 µM 27.1% | [15]; at 1.2 µM -4% | [15]; at 3.7 µM 12% | [15]; at 11.0 µM 12% | [15]; at 33.0 µM -2% | [15]; at 100.0 µM 6%
